High-throughput results from PubChem BioAssay.
AMPAR-TARP mod: modulators of GluA2-stargazin AMPA receptor complexes, primary screen, cell-based, membrane potential dye | Voltage-dependent calcium channel gamma-2 subunit (Mus musculus) + Glutamate receptor 2 … | HEK293 GluA2+stargazin, membrane potential dye (FDSS), glutamate EC50; hits were called plate by plate, in both directions | calls only at 30 µM | 40,000 compounds, 3.5% hits | AID 1259245, 2017;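 active means any of four per-well response measures lying three or more SD from its plate-wide compound average, in either direction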
GIRK2 activator: activators of NPY4-receptor-primed GIRK2 channels, summary, cell-based, HEK293, thallium flux | HEK293 GIRK2/NPY4 cells, thallium flux fluorescence | activation (% efficacy), % for hits at 37.5 µM | 34,000 tested, under 10 active;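 active means primary screen hit, no activity in plain HEK293 cells, and in GIRK2-only cells above 5% efficacy rising with concentration; inactive means the rest, including fluorescent compounds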;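 further: efficacy is normalized control-subtracted fluorescence 15 s after thallium addition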
Target sequence (P48051 whole entry, looked up): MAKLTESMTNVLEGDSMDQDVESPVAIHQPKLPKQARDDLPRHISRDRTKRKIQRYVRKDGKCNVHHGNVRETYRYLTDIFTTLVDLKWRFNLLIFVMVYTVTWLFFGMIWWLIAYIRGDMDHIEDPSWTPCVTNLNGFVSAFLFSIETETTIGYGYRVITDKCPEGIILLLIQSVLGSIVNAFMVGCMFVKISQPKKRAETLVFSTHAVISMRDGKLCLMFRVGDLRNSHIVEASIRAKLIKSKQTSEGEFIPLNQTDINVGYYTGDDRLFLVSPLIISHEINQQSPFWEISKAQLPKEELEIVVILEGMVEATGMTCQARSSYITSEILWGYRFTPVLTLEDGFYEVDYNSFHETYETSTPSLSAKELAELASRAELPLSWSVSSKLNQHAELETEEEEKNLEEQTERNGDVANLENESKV
Calls only. This is one part of a sample in which hits are shown more often than they occur.

COc1ccc(S(=O)(=O)N2CCN(c3ccc(Nc4ccncc4)nn3)CC2)cc1 was read as AMPAR-TARP mod active and GIRK2 activator inactive.
`O=C(Nc1ccc(F)cc1)N1CCN(c2ccc(Nc3cccnc3)nn2)CC1` gave AMPAR-TARP mod inactive and GIRK2 activator inactive.
`O=C(NCC1(O)CCc2ccccc21)Nc1ccc(Cl)c(Cl)c1` (stereo not drawn) gave AMPAR-TARP mod active and GIRK2 activator inactive.
Screening C=CCN1CC(c2nc3ccccc3n2CC(O)COc2c(C)cccc2C)CC1=O (stereo not drawn) returned AMPAR-TARP mod active and GIRK2 activator inactive.
`O=C(NCCc1ccc(F)cc1)Nc1ccc([N+](=O)[O-])cc1` gave AMPAR-TARP mod active.
CCOC(=O)N1CCc2nc(NC(=O)CCCSc3ccc(OC)cc3)sc2C1 was read as AMPAR-TARP mod inactive and GIRK2 activator inactive.
COc1cc([N+](=O)[O-])ccc1NC(=O)c1ccc(=O)n(Cc2cccc(Cl)c2)c1 was read as AMPAR-TARP mod active and GIRK2 activator inactive.
For COC(=O)Cn1c(=O)c2c(nc3n(-c4cc(OC)ccc4OC)c(C)c(C)n23)n(C)c1=O the results were AMPAR-TARP mod inactive.
For CC1C(=O)NCCN1C(=O)c1cc2ccccc2oc1=O (stereo not drawn) the results were GIRK2 activator inactive.
Screening COc1ccccc1OCC(O)CN1C(C)(C)CC(O)CC1(C)C (stereo not drawn) returned AMPAR-TARP mod inactive and GIRK2 activator inactive.
Screening O=C(Nc1ccc2c(c1)CN(C(=O)c1cccs1)CC2)c1cnccn1 returned AMPAR-TARP mod active and GIRK2 activator inactive.
For O=C(NC1CCCCC1)N(CCCO)CC(O)Cn1c2ccccc2c2ccccc21 (stereo not drawn) the results were AMPAR-TARP mod inactive and GIRK2 activator inactive.
COC(=O)c1sccc1S(=O)(=O)N(CC(=O)Nc1ccccc1)c1ccccc1 was read as AMPAR-TARP mod inactive and GIRK2 activator inactive.
Screening CCCC1Oc2ccccc2C(=O)N(CC(=O)c2ccc(F)cc2)C1=O (stereo not drawn) returned AMPAR-TARP mod inactive.
`CCCOc1cccc(C2/C(=C(\O)c3ccc(F)cc3)C(=O)C(=O)N2CCCN(C)C)c1` (stereo not drawn) gave AMPAR-TARP mod inactive.
For COc1cc(C2Nc3ccc(C(=O)c4ccccc4)cc3NC3=C2C(=O)CC(C)(C)C3)cc(I)c1O (stereo not drawn) the results were AMPAR-TARP mod inactive.
`COc1ccc(S(=O)(=O)NCc2ccccc2)cc1N(C)S(C)(=O)=O` gave AMPAR-TARP mod inactive.
`O=C(CSc1ccc([N+](=O)[O-])cc1[N+](=O)[O-])Nc1cccc(C(F)(F)F)c1` gave AMPAR-TARP mod active.
`COc1ccc(C(=O)NCCn2ncc3c(N4CCOCC4)ncnc32)cc1OC` gave AMPAR-TARP mod inactive and GIRK2 activator inactive.
CCc1ccc(Oc2cc(N3CCC(C(=O)NCc4ccc(F)c(Cl)c4)CC3)ncn2)cc1 was read as AMPAR-TARP mod active and GIRK2 activator inactive.
Screening CCCc1nnsc1C(=O)NCC1CCN(C(=O)Nc2ccc(F)cc2)CC1 returned AMPAR-TARP mod inactive and GIRK2 activator inactive.
Screening CCCCS(=O)(=O)NCCNc1cc(-n2cccn2)ncn1 returned AMPAR-TARP mod active and GIRK2 activator inactive.
CCC(=O)Nc1sc2c(c1-c1nc3ccccc3s1)CCN(C(C)C)C2 was read as AMPAR-TARP mod inactive.
`COc1ccc(-c2nnc3ccc(OCCNC(=O)c4ccccc4)nn23)cc1OC` gave AMPAR-TARP mod inactive and GIRK2 activator inactive.
For CCc1cc2c(Nc3ccccc3)ncnc2s1 the results were AMPAR-TARP mod inactive.
Screening COc1ccc(S(=O)(=O)N2CCN(c3ccc(-c4ccncc4)nn3)CC2)cc1C returned AMPAR-TARP mod active and GIRK2 activator inactive.
For Cn1nnc2c(Nc3ccc(Nc4ccccc4)cc3)ncnc21 the results were AMPAR-TARP mod inactive and GIRK2 activator inactive.
`O=C(CCCn1nc(-c2ccccc2)ccc1=O)Nc1ccc2c(c1)OCCO2` gave GIRK2 activator inactive.
O=C(CCn1nc(-c2ccc(Cl)cc2)c2ccccc2c1=O)NC1CCCCC1 was read as AMPAR-TARP mod active.
`Cc1ccc(C)c(Sc2cc(N3CCC(C(=O)N4CCCCC4)CC3)ncn2)c1` gave AMPAR-TARP mod inactive and GIRK2 activator inactive.
Screening Cc1ccc(S(=O)(=O)CCCC(=O)Nc2cc(C)no2)cc1 returned GIRK2 activator inactive.
For CSc1cccc(NC(=O)C(=O)NC2CCCC2)c1 the results were AMPAR-TARP mod inactive.
For Cc1cc(=O)[nH]c(-n2nc(C)c(CCC(=O)NCc3ccccc3Cl)c2C)n1 the results were AMPAR-TARP mod inactive and GIRK2 activator inactive.
